# Results reported in the supplement of paper PMC7695840.
# Where a name gives a salt, the structure may show the parent alone.
# Legend:
# [1] = test system: Staphylococcus aureus MW2 delta-mecA (mecA-); test: normalized GFP fluorescence (growth of mecA- strain) (fraction of control range); higher = more growth of mecA- strain; settings: compound concentration: 150 uM; cefoxitin: subinhibitory; fluorescent label: GFP
# Outline: (§1)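 Pre-induced S. aureus MW2 cells carrying the gene (DsRed) and deletion cells lacking it (GFP) were combined 1:1 in LB containing a subinhibitory antibiotic dose set each day, then dispensed at 5 µL/well onto 150 μM compound (1.5% DMSO) in 1536-well plates as a single replicate. After 20 h at 37 °C and 90% humidity without shaking, DsRed (540/590) and GFP (485/520) were read. Each channel was scaled per plate between the medians of the single-strain controls, and plates with high untreated ratios and rows with DsRed/GFP >10 were excluded.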
# [2] = test system: Staphylococcus aureus MW2 (mecA+); test: normalized DsRed fluorescence (growth of mecA+ strain) (fraction of control range); higher = more growth of mecA+ strain; settings: compound concentration: 150 uM; cefoxitin: subinhibitory; fluorescent label: DsRed
# Outline: as §1
SMILES,normalized GFP fluorescence [1],normalized DsRed fluorescence [2]
COP(=O)(OC)C(O)C(Cl)(Cl)Cl (stereo unspecified),0.2,0.658
CCN(C)C(=O)Oc1cccc([C@H](C)N(C)C)c1,0.23,0.742
NCC(CC(=O)O)c1ccc(Cl)cc1 (stereo unspecified),0.683,0.941
CC[C@@H](C(N)=O)N1CCCC1=O,0.416,1.14
O=c1n(Cl)c(=O)n(Cl)c(=O)n1Cl,0.337,0.35
NC(=O)C[S@@+]([O-])C(c1ccccc1)c1ccccc1,0.234,1.11
CCC(=O)O[C@H]1CC[C@H]2[C@@H]3CCC4=CC(=O)CC[C@]4(C)[C@H]3CC[C@]12C,0.154,0.364
C=C1C[C@@H]2[C@H](CC[C@]3(C)C(=O)CC[C@@H]23)[C@@]2(C)C=CC(=O)C=C12 [Exemestane],0.367,0.545
CC(C)C[C@H](CN)CC(=O)O,0.412,0.571
C[N+]12CCC(CC1)C(OC(=O)C(O)(c1ccccc1)c1ccccc1)C2 (stereo unspecified),0.468,0.579
CCC(COC(=O)c1cc(OC)c(OC)c(OC)c1)(c1ccccc1)N(C)C (stereo unspecified) [Trimebutine],0.293,0.646
O=c1[nH]c2ccccc2n1CCCN1CCC(n2c(=O)[nH]c3cc(Cl)ccc32)CC1 [Domperidone (Motilium)],0.0985,0.927
CC[C@@H](c1cccc(O)c1)[C@@H](C)CN(C)C,0.313,0.724
CC[C@H]1CN2CCc3cc(OC)c(OC)cc3[C@@H]2C[C@@H]1C[C@H]1NCCc2cc(OC)c(OC)cc21,0.439,0.948
CC(NC(C)(C)C)C(=O)c1cccc(Cl)c1 (stereo unspecified) [Amfebutamone (Bupropion)],0.395,0.602
CN1C(=O)C(O)N=C(c2ccccc2)c2cc(Cl)ccc21 (stereo unspecified),0.205,0.691
CC1(C)C(C=C(Cl)Cl)C1C(=O)OCc1cccc(Oc2ccccc2)c1 (stereo unspecified),0.134,0.704
COc1ccc2c(c1)[C@]13CCCC[C@@H]1[C@H](C2)N(C)CC3,0.241,1.04
CC(C)C[C@H]1C(=O)N2CCC[C@H]2[C@]2(O)O[C@](NC(=O)[C@@H]3C=C4c5cccc6[nH]c(Br)c(c56)C[C@H]4N(C)C3)(C(C)C)C(=O)N12,0.246,1.03
C[C@]12CC[C@H]3[C@@H](CCC4=CC(=O)CC[C@@]43C)[C@@H]1CC[C@@H]2O,0.501,0.506
CC[C@@H](CO)NC(=O)[C@@H]1C=C2c3cccc4c3c(cn4C)C[C@H]2N(C)C1,0.269,0.713
Oc1cccc2cccnc12,0.00976,0.0478
CC(C)N(CCNC(=O)CN1CCCC1=O)C(C)C [Pramiracetam],0.568,0.402

SMILES,normalized GFP fluorescence [1],normalized DsRed fluorescence [2]
CC(O)(CS(=O)(=O)c1ccc(F)cc1)C(=O)Nc1ccc(C#N)c(C(F)(F)F)c1 (stereo unspecified) [Bicalutamide (Casodex)],0.0167,0.707
CC(=O)OC1CN2CCC1CC2 (stereo unspecified),0.565,0.665
CC(Cc1ccc(O)cc1)NCC(O)c1cc(O)cc(O)c1 (stereo unspecified),0.322,0.737
O=P1(N(CCCl)CCCl)NCCCO1 (stereo unspecified),0.58,0.629
N[C@@H]1C[C@H]1c1ccccc1.N[C@H]1C[C@@H]1c1ccccc1,0.546,0.701
CN(C)C(=O)Oc1cccc([N+](C)(C)C)c1,0.41,1.1
CN(C)C(=O)Oc1ccc[n+](C)c1,0.22,0.58
C[C@@H]1CC[C@H]2[C@@H](C)C(=O)O[C@@H]3O[C@@]4(C)CC[C@@H]1[C@]32OO4 [Artemisinin],0.505,0.66
C[C@H]1CNCCc2ccc(Cl)cc21 [Lorcaserin HCl],0.467,0.636
CC(=O)O[C@H]1C[C@@H]2CC[C@@H]3[C@H](CC[C@@]4(C)[C@H]3C[C@H]([N+]3(C)CCCCC3)[C@@H]4OC(C)=O)[C@@]2(C)C[C@@H]1[N+]1(C)CCCCC1 [Pancuronium (Pavulon)],0.324,0.578
O=P1(NCCCl)OCCCN1CCCl (stereo unspecified),0.399,0.711
O=[N+]([O-])O[C@H]1CO[C@H]2[C@@H]1OC[C@H]2O[N+](=O)[O-],0.915,0.65
COc1ccc(C(CN(C)C)C2(O)CCCCC2)cc1 (stereo unspecified),0.6,0.623
Nc1ccncc1,0.334,0.715
CC(C)[N+](C)(CCC(C(N)=O)(c1ccccc1)c1ccccc1)C(C)C,0.202,0.447
CCCN1C[C@H](CSC)C[C@@H]2c3cccc4[nH]cc(c34)C[C@H]21 [Pergolide mesylate],0.105,1.03
C[C@]12CC[C@H]3[C@@H](CC[C@@]45O[C@@H]4C(O)=C(C#N)C[C@]35C)[C@@H]1CC[C@@H]2O,0.134,1.06
CC[C@H](C)[C@H]1O[C@]2(C=C[C@@H]1C)C[C@@H]1C[C@@H](C/C=C(\C)[C@@H](O[C@H]3C[C@H](OC)[C@@H](O[C@H]4C[C@H](OC)[C@@H](O)[C@H](C)O4)[C@H](C)O3)[C@@H](C)/C=C/C=C3\CO[C@@H]4[C@H](O)C(C)=C[C@@H](C(=O)O1)[C@]34O)O2.CO[C@H]1C[C@H](O[C@H]2[C@H](C)O[C@@H](O[C@@H]3/C(C)=C/C[C@@H]4C[C@@H](C[C@]5(C=C[C@H](C)[C@@H](C(C)C)O5)O4)OC(=O)[C@@H]4C=C(C)[C@@H](O)[C@H]5OC/C(=C\C=C\[C@@H]3C)[C@]54O)C[C@@H]2OC)O[C@@H](C)[C@@H]1O,0.294,0.502
CNC(C)(C)Cc1ccccc1,0.75,0.831
CO[C@]12C[C@@H](COC(=O)c3cncc(Br)c3)CN(C)[C@@H]1Cc1cn(C)c3cccc2c13,0.411,0.751
C[C@@H]1[C@H](O)[C@@H](C)/C=C/C=C/CC/C=C/C=C/C=C/C=C/[C@H](O[C@H]2O[C@@H](C)[C@H](O)[C@@H](N)[C@H]2O)C[C@@H]2O[C@](O)(C[C@@H](O)[C@H](O)CC[C@@H](O)C[C@@H](O)C[C@@H](O)CC(=O)O[C@H]1C)C[C@H](O)[C@H]2C(=O)O [Nystatin (Fungicidin)],0.00493,0.585
C[N+]1(C)[C@@H]2CC[C@H]1C[C@@H](OC(=O)C(CO)c1ccccc1)C2 (stereo partly specified),0.479,0.574
CN1C[C@H](C(=O)N[C@]2(C)O[C@@]3(O)[C@@H]4CCCN4C(=O)[C@H](Cc4ccccc4)N3C2=O)C[C@@H]2c3cccc4[nH]cc(c34)C[C@H]21,0.246,0.753

SMILES,normalized GFP fluorescence [1],normalized DsRed fluorescence [2]
C[C@]12CCC(=O)C(O)=C1CC[C@@H]1[C@@H]2CC[C@]2(C)C(=O)CC[C@@H]12 [Formestane],0.477,0.7
C#C[C@]1(O)C=C[C@H]2[C@@H]3CCC4=CC(=O)CC[C@@H]4[C@H]3CC[C@@]21CC [Gestodene],0.342,0.279
C=CCN1CC[C@]23c4c5ccc(O)c4O[C@H]2C(=O)CC[C@@]3(O)[C@H]1C5,0.642,0.643
Cc1c(N)nc(C(CC(N)=O)NCC(N)C(N)=O)nc1C(=O)NC(C(=O)NC(C)C(O)C(C)C(=O)NC(C(=O)NCCc1nc(-c2nc(C(=O)NCCC[S+](C)C)cs2)cs1)C(C)O)C(O[C@@H]1O[C@@H](CO)[C@@H](O)[C@H](O)[C@@H]1O[C@H]1O[C@H](CO)[C@@H](O)[C@H](OC(N)=O)[C@@H]1O)c1cnc[nH]1 (stereo partly specified),0.114,0.862
C=C/C=C\CC1=C(C)[C@@H](OC(=O)[C@@H]2[C@@H](/C=C(\C)C(=O)OC)C2(C)C)CC1=O.C=C/C=C\CC1=C(C)[C@@H](OC(=O)[C@@H]2[C@@H](C=C(C)C)C2(C)C)CC1=O,0.39,0.442
Oc1ccc2c3c1O[C@H]1[C@@H](O)CC[C@@]4(O)[C@@H](C2)N(CC2CCC2)CC[C@]314,0.717,0.715
CN1C(=O)CCS(=O)(=O)C1c1ccc(Cl)cc1 (stereo unspecified),0.212,0.676
CCOC(=O)c1cncn1C(C)c1ccccc1 (stereo unspecified),0.248,0.732
CCC1(c2cccc(O)c2)CCCCN(C)C1 (stereo unspecified) [Meptazinol HCl],0.168,0.815
CC(=O)O[C@H]1C[C@H](O[C@H]2[C@@H](O)C[C@H](O[C@H]3[C@@H](O)C[C@H](O[C@H]4CC[C@@]5(C)[C@H](CC[C@@H]6[C@@H]5C[C@@H](O)[C@]5(C)[C@@H](C7=CC(=O)OC7)CC[C@]65O)C4)O[C@@H]3C)O[C@@H]2C)O[C@H](C)[C@H]1O[C@@H]1O[C@H](CO)[C@@H](O)[C@H](O)[C@H]1O,0.391,0.766
C[C@@H]1O[C@@H](O[C@@H]2C=C3CC[C@@H]4[C@H](CC[C@]5(C)[C@@H](c6ccc(=O)oc6)CC[C@]45O)[C@@]3(C)CC2)[C@H](O)[C@H](O)[C@H]1O,0.198,0.926
Cl[C@H]1[C@H](Cl)[C@@H](Cl)[C@@H](Cl)[C@H](Cl)[C@H]1Cl,0.612,0.538
C[N+]1([O-])[C@@H]2CC[C@H]1C[C@@H](OC(=O)C(CO)c1ccccc1)C2 (stereo partly specified),0.483,1.24
C#CCN(C)[C@H](C)Cc1ccccc1,0.853,0.547
CN1C[C@H](C(=O)N[C@]2(C)O[C@@]3(O)[C@@H]4CCCN4C(=O)[C@H](Cc4ccccc4)N3C2=O)C=C2c3cccc4[nH]cc(c34)C[C@H]21,0.435,1.11
O=[N+]([O-])O[C@@H]1CO[C@H]2[C@@H]1OC[C@@H]2O,0.742,1.13
O=C(O)CCCc1ccc(N(CCCl)CCCl)cc1,0.418,1.38
COc1cc2c(c(OC)c1OC)-c1ccc(OC)c(=O)cc1[C@@H](NC(C)=O)CC2,0.0184,0.897
CNC(C)[C@H](O)c1ccccc1 (stereo partly specified),0.353,0.809
CCC1(c2ccc(N)cc2)CCC(=O)NC1=O (stereo unspecified),0.425,0.946
O=C1CC[C@@]2(O)[C@H]3Cc4ccc(O)c5c4[C@@]2(CCN3CC2CC2)[C@H]1O5,0.283,0.86
CC(O)CN1CCN(CC(=O)[O-])CCN(CC(=O)[O-])CCN(CC(=O)[O-])CC1.[Gd+3] (stereo unspecified),0.58,0.515
